Reference: PubChem BioAssay (NCATS)
The source made the active and inactive calls. Calls follow the shape of the full dose curve.

target: Glucocorticoid receptor (Homo sapiens) (UniProt P04150); assay: GR-EFC Redistribution (AID 451); settings: CHO-K1 GR-EFC translocation, beta-gal luminescence, 2 h
In short: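 CHO-K1 cells expressing nuclear EA and GR-ED fragments of b-gal; compounds titrated up to 46 uM final, 2 h at 37 C. GR nuclear translocation read as complemented b-gal luminescence after 1 h RT detection.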
Potency is read from the fitted curve at half-maximal effect.

Chain of Glucocorticoid receptor (Homo sapiens) (P04150 whole entry, looked up, the tested form may be a part): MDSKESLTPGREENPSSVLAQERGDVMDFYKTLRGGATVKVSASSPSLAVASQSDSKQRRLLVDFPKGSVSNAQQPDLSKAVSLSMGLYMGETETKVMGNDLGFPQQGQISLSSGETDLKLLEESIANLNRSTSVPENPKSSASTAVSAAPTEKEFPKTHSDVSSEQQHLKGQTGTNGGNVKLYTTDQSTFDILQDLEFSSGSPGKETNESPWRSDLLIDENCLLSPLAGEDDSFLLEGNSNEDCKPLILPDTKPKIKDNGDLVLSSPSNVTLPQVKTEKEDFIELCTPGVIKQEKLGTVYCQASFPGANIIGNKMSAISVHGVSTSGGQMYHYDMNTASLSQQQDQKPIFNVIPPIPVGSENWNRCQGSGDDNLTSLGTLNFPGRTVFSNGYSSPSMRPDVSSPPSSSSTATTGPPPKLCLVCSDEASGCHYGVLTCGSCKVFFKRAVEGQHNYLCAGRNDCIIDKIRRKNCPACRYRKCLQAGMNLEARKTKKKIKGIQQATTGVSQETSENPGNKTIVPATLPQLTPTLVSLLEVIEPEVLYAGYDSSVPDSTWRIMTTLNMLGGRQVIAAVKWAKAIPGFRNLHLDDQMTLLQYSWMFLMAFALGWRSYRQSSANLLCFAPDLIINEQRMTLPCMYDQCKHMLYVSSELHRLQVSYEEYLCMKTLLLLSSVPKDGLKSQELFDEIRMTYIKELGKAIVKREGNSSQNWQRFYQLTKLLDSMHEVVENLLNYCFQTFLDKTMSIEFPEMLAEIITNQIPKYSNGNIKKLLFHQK

Potency, inactive:
CC(C)C[C@@H](CC(=O)N[C@@H](CCC(=O)O)CC(=O)O)NC(=O)[C@@H]1CCCC[C@H]1NC(=O)C[C@@H](NC(=O)C[C@H](Cc1ccccc1)NC(=O)[C@@H]1CNCC[C@H]1N)C(C)C > 46 µM
CC(C)C[C@@H](CC(=O)N[C@@H](CCCN)CC(=O)N[C@@H]1CCNC[C@H]1C(=O)N[C@H](CC(=O)N[C@@H](CCC(=O)O)CC(=O)O)Cc1c[nH]c2ccccc12)NC(=O)[C@@H]1CCCC[C@H]1N > 46 µM
NCCC[C@@H](CC(=O)N[C@@H]1CCCC[C@H]1C(=O)N[C@H](CC(=O)N[C@@H](CCC(=O)O)CC(=O)O)Cc1ccccc1)NC(=O)C[C@H](Cc1c[nH]c2ccccc12)NC(=O)[C@@H]1CNCC[C@H]1N > 46 µM
CC(C)C[C@@H](CC(=O)N[C@@H](CCCN)CC(=O)N[C@@H]1CCNC[C@H]1C(=O)N[C@H](CC(=O)N[C@@H](CCC(=O)O)CC(=O)O)Cc1ccccc1)NC(=O)[C@@H]1CNCC[C@H]1N > 46 µM
CC(C)C[C@@H](CC(=O)N[C@@H](CCCN)CC(=O)N[C@@H]1CCNC[C@H]1C(=O)N[C@H](CC(=O)N[C@@H](CCC(=O)O)CC(=O)O)Cc1ccccc1)NC(=O)[C@@H]1CCCC[C@H]1N > 46 µM
CC(C)C[C@@H](CC(=O)N[C@@H](CCC(=O)O)CC(=O)O)NC(=O)[C@@H]1CCCC[C@H]1NC(=O)C[C@@H](NC(=O)C[C@H](Cc1c[nH]c2ccccc12)NC(=O)[C@@H]1CNCC[C@H]1N)C(C)C > 46 µM
